High-throughput results: PubChem BioAssay, National Center for Advancing Translational Sciences (NCATS)
NPR1 antag: blocks ANP-stimulated signaling of human Npr1 receptor; P16066; HEK293 hNpr1 GloSensor cGMP, ANP-stimulated luminescence; Potency, µM (top dose mostly 46.3 µM), for inactives: top-dose activity change, negative = inhibition, usual class: inhibitors; hit rate 1.6% among 76,000; AID 1347048; calls by dose curve; note: % is set by controls: 0 for no effect and ±100 for the full control effect; nearly all actives have a fitted effect of over 60% in size
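HEK293 cells stably expressing human Npr1 and cGMP GloSensor pGS-40F, loaded 2 h with 2% GloSensor reagent, given compound 30 min at room temperature. Luminescence read before and 20 min after 0.1 nM hNppA.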
HEK cytotox: cytotoxic compounds in HEK 293 cells | HEK 293 viability, ATP luminescence (CellTiter-Glo), 48-72 h | Potency, µM (series often up to 115 µM), for the others: at the highest dose activity change, negative = cytotoxicity, actives largely listed as inhibitors | hit rate 6.6% among 94,000 | AID 1345083; note: % is set by controls: 0 for no effect and ±100 for the full control effect; nearly all actives have a fitted effect of over 60% in size
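HEK 293 cells at 250 cells/well were exposed to compounds by pintool transfer for 48 or 72 hr at 37 degree Celsius, 5% CO2. Viability was read as ATP-coupled luminescence with CellTiter-Glo after 10 min at room temperature.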
FLuc inh-1: inhibitors of firefly (Photinus pyralis) luciferase; purified P. pyralis luciferase, luminescence, biochemical; P08659; AID 1347043; Potency, µM (doses to about 115 µM), usual class: inhibitors; hit rate 2.5% among 76,000; note: % is set by controls: 0 for no effect and ±100 for the full control effect; nearly all actives have a fitted effect of over 65% in size
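Cell-free enzyme assay, 10nM P. pyralis luciferase, luciferin and ATP each at 10uM. Inhibition profiled over a 6-point titration, read as luminescence.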
NIH3T3 tox: cytotoxic compounds in NIH 3T3 cells. NIH 3T3 viability, CellTiter-Glo ATP luminescence, 48-72 h. hit rate 4.3% among 94,000. Potency, µM (highest dose often 96.7 µM), without a hit: top-dose activity change, negative = cytotoxicity, hits mostly inhibitors; note: % is set by controls: 0 for no effect and ±100 for the full control effect; nearly all actives have a fitted effect of over 55% in size
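Mouse fibroblast NIH 3T3 cells, 400 per well, received compound via pintool and were incubated for 48 or 72 hr prior to CellTiter-Glo ATP luminescence measurement.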
FLuc SDR no ATP: binders stabilizing firefly luciferase, without ATP; shares compounds with FLuc inh-1; Potency, µM (highest dose often 32.7 µM), for inactives: top-dose activation (signal gain), actives largely listed as activators; AID 1963318; Purified FLuc-C-HiBiT, Nano-Glo HiBiT luminescence, no ATP; hit rate 7.8% among 1,300; note: nearly all actives have a fitted effect of over 55% in size
FLuc SDR ATP: binders stabilizing firefly luciferase, plus ATP. Potency, µM (highest dose often 32.7 µM), for inactives: at the top dose activation (gain of signal), usual class: activators. purified FLuc-C-HiBiT + ATP, HiBiT complementation luminescence. hit rate 8.7% among 1,300. shares compounds with FLuc inh-1;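 note: signal reports ligand binding via conformational change of the enzyme rather than luciferase catalysis; % of control where 0% means no effect; nearly all actives have a fitted effect of over 55% in size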
FLuc inh-2: inhibitors of firefly luciferase enzymatic activity | Potency, µM (highest dose often 32.7 µM), without a hit: top-dose activity change, negative = inhibition, actives largely listed as inhibitors | purified FLuc-C-HiBiT enzyme, luciferin luminescence | shares compounds with FLuc inh-1 | AID 1963320 | hit rate 42% among 1,300; note: % is set by controls: 0 for no effect and ±100 for the full control effect; nearly all actives have a fitted effect of over 70% in size
* hit, by the source's call; i = inactive; ? = inconclusive; . = no result given; [ ] = another dose, or the depositor's remark. Only some compounds are listed: those with a hit (about 11% of all), similar ones and a draw of the others. Unless noted, calls come from the whole dose curve; as a rule, active = well fitted curve in the direction sought with a large enough effect; inconclusive = small, poorly fitted or top-dose-only effect, or another doubt; inactive = no such curve, though single readings can be large; an effect the other way counts as inactive or inconclusive. Potency is the fitted concentration of half-maximal effect.

SMILES | NPR1 antag | HEK cytotox | FLuc inh-1 | NIH3T3 tox | FLuc SDR no ATP | FLuc SDR ATP | FLuc inh-2
O=C(Nc1ccc2ncnc(N3CCCCC3)c2c1)c1cc(F)ccc1F | -17% | ? | i | ? | . | . | .
CCCN1CCCC12Cc1ccccc1CN(C(=O)CC)C2 (stereo unspecified) | . | -11% | . | 5% | . | . | .
O=C(O)c1cccc2c1CCN2C(=O)c1ccc(F)cc1 | ? | -29% | 1.3µM* | ? | 21% | 1.2µM* | 1.8µM*
O=C(N[C@@H](Cn1cc(Cl)c(=O)[nH]c1=O)C(=O)O)C1CCCCC1 | -1%[70.6 µM] | -3%[172 µM] | i | i | . | . | .
CCOP(=O)(Cc1ccc(-c2nc3ccccc3s2)cc1)OCC | . | . | . | . | 17% | 15% | ?
Cc1cccc(NC(=O)C2CCN(C(=O)c3ncn4c3COC(c3ccccc3)C4)CC2)c1 (stereo unspecified) | -28% | 5% | 3.2µM* | 1% | 15% | 2µM* | 2.5µM*
Cc1ccc2nc(-c3ccc(NC(=O)COc4ccccc4)cc3)sc2c1 | . | . | . | . | 26% | 19% | 6.2µM*
Cc1cccc(CN2CCN(Cc3nc(-c4ccco4)oc3C)C(C)C2=O)c1 (stereo unspecified) | -10% | -14% | i | -4% | . | . | .
O=C1c2cnc(-c3cc4ccccc4o3)nc2OCCN1Cc1ccccc1 | 8.9µM* | ? | 0.1µM* | ? | ? | ? | 1.6µM*
Cc1cc(NC(=O)c2ccc(CN3CC[C@H](O)C3)cc2)ccc1F | 10µM* | ? | 0.89µM* | ? | ? | ? | 2µM*
O=C(NCc1cccc(C(F)(F)F)c1)C1CCc2nnc(CN[S+](=O)([O-])c3ccccc3Cl)n21 (stereo unspecified) | . | -1% | . | ? | . | . | .
CC(=O)N1CCC2(CC1)CCN(c1ncccc1C#N)CC2CO (stereo unspecified) | 6% | -2% | i | -3% | . | . | .
CCN1CCN(C(=O)Cn2c(C)ccc(NC(=O)Nc3ccc(C)cc3)c2=O)CC1 | -7% | -14% | 4.5µM* | -2% | ? | ? | 5µM*
CCc1nc(CC)n2ccn(Cc3ccc(OC)cc3)c(=O)c12 | 2% | ? | i | ? | . | . | .
Cc1cccc(NC(=O)N2CCc3c(C(=O)N4CCN(C)CC4)cccc32)c1 | -25% | ? | 7.1µM* | -10% | 22% | 2.5µM* | 1.8µM*
Cc1ccccc1CN1CC[C@H](c2nc3ccccc3s2)C1 | -26%[70.6 µM] | 71µM* | 7.9µM* | ? | 12%[49.3 µM] | 10%[49.3 µM] | ?
COc1ccccc1-c1nnc2ccc(C(=O)NC3CCCCC3)cn12 | . | i | . | -13% | . | . | .
CN1c2cc(C(=O)Nc3cccc(Cl)c3)ccc2C(=O)N2CCCCCC21 (stereo unspecified) | -24% | ? | 10µM* | ? | 10% | 11% | ?
Cc1cc(C)cc(NC(=O)C2CCN(C(=O)c3ncn4c3COC(c3ccccc3)C4)CC2)c1 (stereo unspecified) | -3% | 6% | 8.9µM* | i | 16% | ? | 3.1µM*
CCN1CCC2(CC1)Cc1ccccc1CN(C(=O)CCC(=O)O)C2 | . | 4% | . | i | . | . | .
CCOC(=O)N1CCc2c(sc(NCc3sccc3C)c2C(=O)Nc2ccc(OC)cc2OC)C1 | . | . | . | . | 8% | ? | 5µM*
COc1ccc(-c2cccc(C(=O)N3CCC(NC(=O)c4cccnc4)CC3)c2)nn1 | . | 3% | . | -4% | . | . | .
COc1ccc(-c2cc3nc4c(c(=O)n3[nH]2)CN(C(=O)NCc2ccco2)CC4)cc1 | -2% | ? | 7.1µM* | ? | ? | 14% | 11µM*
Cc1ccc(NC(=O)C2CCN(C(=O)c3ncn4c3COC(c3ccc(F)cc3)C4)CC2)c(F)c1 (stereo unspecified) | -2% | -1% | 13µM* | i | 15% | ? | ?
COc1ncccc1-c1nc2cc(C(=O)Nc3ccc(F)cc3)ccc2o1 | . | ? | . | -13% | . | . | .
SMILES | NPR1 antag | HEK cytotox | FLuc inh-1 | NIH3T3 tox | FLuc SDR no ATP | FLuc SDR ATP | FLuc inh-2
CC1(C)C(=O)N(CCOc2ccccc2)[C@H]2CN(Cc3ccc4c(c3)CCO4)C[C@@H]2[S+]1(=O)[O-] | -6% | ? | i | ? | . | . | .
CC(C)(C)c1ccc(C(=O)Nc2ccc(C(O)[C@H]3COCC(=O)N3Cc3ccccc3)cc2)cc1 (stereo partly specified) | ? | ? | 11µM* | 22µM* | 15% | 10% | -15%
CCN1c2cc(C(=O)Nc3ccc(C(=O)OC)cc3)ccc2C(=O)N2CCCC21 (stereo unspecified) | 0% | ? | i | -27% | . | . | .
Cc1cc(NC(=O)C(C)(C)Oc2nn(CC3CC3)c3ccc(CN4CCCC4)cc23)n(C)n1 | 3% | ? | i | ? | . | . | .
O=C1NC2(CCN(C(=O)c3cccnc3)CC2)Oc2ccccc21 | -11%[70.6 µM] | -2%[172 µM] | i | -11%[138 µM] | . | . | .
Cn1ccc(NC(=O)c2ccc3c(c2)NC(C)(CNCc2ccccc2)CO3)n1 (stereo unspecified) | -7%[70.6 µM] | ? | i | -16%[138 µM] | . | . | .
COc1cccc(C(=O)N2CCC(C(=O)N3CCC(c4nc5ncccc5[nH]4)C3)CC2)c1 (stereo unspecified) | . | -17% | . | -27% | . | . | .
O=C(c1cccc(F)c1)N1CC(Oc2cccc(-c3nc(-c4ccccc4)no3)c2)C1 | 5% | ? | ? | ? | . | . | .
CNC(=O)[C@@H]1CN(C(=O)c2ccc(C)nc2)C[C@H]1CO | -17% | i | i | i | . | . | .
Cc1ccc(C(=O)NC2CCN(c3cc(C(F)(F)F)nc(C)n3)CC2)cc1 | ? | ? | i | ? | . | . | .
CN(C)C(=O)N1CCN(C(=O)c2nc3cccnc3n(Cc3ccccc3)c2=O)CC1 | . | -12% | . | -7% | . | . | .
CC(=O)c1cccc(NC(=O)c2nc3ccccc3n(C)c2=O)c1 | . | . | . | . | 4.4µM* | ? | 3.1µM*
O=C(N1c2ccccc2CC1c1noc(C2CCOCC2)n1)C1(c2ccccc2)CC1 (stereo unspecified) | -21% | ? | 8.9µM* | -23% | 19% | 14% | ?
Cn1ncc2c(C(=O)NCc3ccccc3F)cc(-c3ccc(C(F)(F)F)cc3)nc21 | . | ? | . | -35% | . | . | .
COc1ccc(OCC(=O)Nc2cc(-c3nc4ccccc4s3)ccc2C)cc1 | . | . | . | . | 4% | 4% | ?
COCCOc1nc(N)c2[nH]c(=O)n(Cc3ccc(C(=O)O)cc3)c2n1 | . | . | . | . | 12%[11.8 µM] | 7%[11.8 µM] | -1%[11.8 µM]
